Results taken from PubChem BioAssay (NCATS).
Results filed as inconclusive are left out. Calls of active or inactive are those of the source. The call rests on the fitted dose curve; in most records, active means well fitted curve in the direction sought with a large enough effect; inconclusive means small, poorly fitted or top-dose-only effect, or another doubt; inactive means no such curve, though single readings can be large; an effect the other way counts as inactive or inconclusive.

Tests used:
[1] = qHTS of pediatric cancer cell lines to identify multiple opportunities for drug repurposing: Primary screen for LAN-5 cells (AID 1347100); further: potency means the concentration at half of the fitted maximal effect
How it was run: (§1)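 Viability after 48 h compound treatment at 37C, 500-1,000 cells/well, read as ATP luminescence with CellTiter-Glo. Primary screens used 11-point (MIPE, 0.78 nM-46 µM) or 8-point (NPC, 0.59 nM-46 µM) final concentrations; follow-up screens used 11-point dilutions.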

[2] = qHTS of pediatric cancer cell lines to identify multiple opportunities for drug repurposing: Primary screen for control Hh wild type fibroblast cells (AID 1347106); further: nearly all actives have a fitted effect of over 55% in size; further: potency means the concentration at half of the fitted maximal effect
How it was run: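 Cells (500-1,000/well) in growth media were settled 5 h at 37 degrees C, then given compounds for 48 h. Viability was read as CellTiter-Glo luminescence. Primary runs used MIPE at 11 points (0.78 nM-46 µM) and NPC at 8 points (0.59 nM-46 µM); follow-ups used 11 points.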

[3] = qHTS of pediatric cancer cell lines to identify multiple opportunities for drug repurposing: Primary screen for Rh41 cells (AID 1347108); further: nearly all actives have a fitted effect of over 70% in size; further: potency means the concentration at half of the fitted maximal effect
How it was run: (§2)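 Following a 5-hour attachment period, cells at 500-1,000/well received compounds and were cultured for 48 hours. CellTiter-Glo was added and luminescence read to estimate viable, metabolically active cells.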

[4] = qHTS of pediatric cancer cell lines to identify multiple opportunities for drug repurposing: Confirmatory screen for NB1643 cells (AID 1347109); further: nearly all actives have a fitted effect of over 45% in size; further: potency means the concentration at half of the fitted maximal effect
How it was run: as §1

[5] = qHTS of pediatric cancer cell lines to identify multiple opportunities for drug repurposing: Confirmatory screen for NB-EBc1 cells (AID 1347115); further: nearly all actives have a fitted effect of over 45% in size; further: potency means the concentration at half of the fitted maximal effect
How it was run: as §1

[6] = qHTS of pediatric cancer cell lines to identify multiple opportunities for drug repurposing: Confirmatory screen for control Hh wild type fibroblast cells (AID 1347121); further: nearly all actives have a fitted effect of over 70% in size
How it was run: as §1

[7] = qHTS of pediatric cancer cell lines to identify multiple opportunities for drug repurposing: Primary screen for RD cells (AID 1347104); further: nearly all actives have a fitted effect of over 55% in size; further: potency means the concentration at half of the fitted maximal effect
How it was run: as §2

[8] = qHTS of pediatric cancer cell lines to identify multiple opportunities for drug repurposing: Primary screen for MG 63 (6-TG R) cells (AID 1347105); further: nearly all actives have a fitted effect of over 50% in size; further: potency means the concentration at half of the fitted maximal effect
How it was run: as §2

[9] = qHTS of pediatric cancer cell lines to identify multiple opportunities for drug repurposing: Confirmatory screen for A673 cells (AID 1347110); further: nearly all actives have a fitted effect of over 65% in size; further: potency means the concentration at half of the fitted maximal effect
How it was run: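 Viability was read as ATP luminescence (CellTiter-Glo) after 48 h of compound exposure at 37 C in A673 cells seeded at 500-1,000/well. Titrations reached 46 uM final, with 11 points in the confirmatory screen. Concentration-response curves were fitted directly.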

[10] = qHTS of pediatric cancer cell lines to identify multiple opportunities for drug repurposing: Confirmatory screen for LAN-5 cells (AID 1347113); further: nearly all actives have a fitted effect of over 65% in size; further: potency means the concentration at half of the fitted maximal effect
How it was run: as §1

[11] = qHTS of pediatric cancer cell lines to identify multiple opportunities for drug repurposing: Confirmatory screen for DAOY cells (AID 1347114); further: nearly all actives have a fitted effect of over 65% in size; further: potency means the concentration at half of the fitted maximal effect
How it was run: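 Viability measured as metabolically active cells via CellTiter-Glo luminescence following 48 hours of compound exposure, 11-point dilutions in confirmatory testing. 500-1,000 cells/well plated 5 hours before dosing; controls were DMSO and 2.3 µM bortezomib.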

[12] = qHTS of pediatric cancer cell lines to identify multiple opportunities for drug repurposing: Primary screen for BT-12 cells (AID 1347101); further: nearly all actives have a fitted effect of over 25% in size; further: potency means the concentration at half of the fitted maximal effect
How it was run: (§3)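 Cells (500-1,000/well) rested 5 h, then received compounds for 48 h; metabolically active cells were measured by CellTiter-Glo luminescence. Final concentrations spanned up to 46 µM (MIPE, 11-point) or 0.59 nM-46 µM (NPC, 8-point) in primary screens, 11-point in follow-ups.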

[13] = qHTS of pediatric cancer cell lines to identify multiple opportunities for drug repurposing: Primary screen for Rh18 cells (AID 1347102); further: nearly all actives have a fitted effect of over 65% in size; further: potency means the concentration at half of the fitted maximal effect
How it was run: as §1

[14] = qHTS of pediatric cancer cell lines to identify multiple opportunities for drug repurposing: Primary screen for OHS-50 cells (AID 1347103); further: nearly all actives have a fitted effect of over 40% in size; further: potency means the concentration at half of the fitted maximal effect
How it was run: as §3

[15] = qHTS of pediatric cancer cell lines to identify multiple opportunities for drug repurposing: Primary screen for Rh30 cells (AID 1347107); further: series mostly up to about 46 µM; nearly all actives have a fitted effect of over 75% in size
How it was run: as §1

[16] = qHTS of pediatric cancer cell lines to identify multiple opportunities for drug repurposing: Confirmatory screen for SK-N-MC cells (AID 1347111);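 further: cells exposed to compound for 48 h before the readout; nearly all actives have a fitted effect of over 70% in size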; further: potency means the concentration at half of the fitted maximal effect
How it was run: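 SK-N-MC cells at 500-1,000 cells/well in growth media were pre-incubated 5 h, then exposed to compounds at 11-point dilutions for 48 h at 37 degrees C, 5% CO2. Viability was read as CellTiter-Glo luminescence.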

[17] = qHTS of pediatric cancer cell lines to identify multiple opportunities for drug repurposing: Confirmatory screen for BT-37 cells (AID 1347117); further: nearly all actives have a fitted effect of over 55% in size; further: potency means the concentration at half of the fitted maximal effect
How it was run: as §1

[18] = qHTS of pediatric cancer cell lines to identify multiple opportunities for drug repurposing: Confirmatory screen for TC32 cells (AID 1347118); further: nearly all actives have a fitted effect of over 65% in size; further: potency means the concentration at half of the fitted maximal effect
How it was run: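 qHTS, TC32, 48 h drug treatment, CellTiter-Glo luminescence as a proxy for metabolically active cells; primary top concentration 46 µM (MIPE 11-pt, NPC 8-pt); confirmatory 11-pt.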

[19] = qHTS of pediatric cancer cell lines to identify multiple opportunities for drug repurposing: Confirmatory screen for MG 63 (6-TG R) cells (AID 1347119); further: nearly all actives have a fitted effect of over 55% in size; further: potency means the concentration at half of the fitted maximal effect
How it was run: as §1

Measured: Potency

Cc1cc(CS(=O)(=O)c2ccccc2)cc(OCc2ccc(CN3CCC[C@H]3CO)cc2)c1
inactive: [1] | [2] | [4] | [5] | [6]
active: [3] 11.8 µM

CC(=O)N1CCN(c2ccc(OCc3nn(C)c(C)c3-c3cccc4c(CCCOc5cc(C)c(Cl)c(C)c5)c(C(=O)O)n(Cc5cccnc5)c34)cc2)CC1
active: [1] 20.9 µM | [7] 18.7 µM | [8] 29.6 µM | [3] 18.7 µM | [9] 18.5 µM
inactive: [2] | [4] | [10] | [11]

O=S(=O)(O)c1ccc2cc(N=Nc3cc(S(=O)(=O)O)c4cccnc4c3O)ccc2c1
inactive: [1] | [2]

CC1=C(C(=O)Nc2cc3cn[nH]c3cc2F)C(c2ccc(C(F)(F)F)cc2)CC(=O)N1 (stereo unspecified)
inactive: [12] | [13] | [14] | [7] | [2] | [15] | [3]

Cc1ccc2c(=O)c3cccc(CC(=O)O)c3oc2c1C
inactive: [12] | [13] | [14] | [2] | [15]
active: [7] 29.6 µM | [8] 23.5 µM | [3] 23.5 µM

O=C1NC(=O)C(c2cnc3ccccn23)=C1c1cn2c3c(cccc13)CN(C(=O)N1CCOCC1)CC2
active: [1] 2.96 µM | [8] 0.469 µM | [16] 14.7 µM | [5] 2.93 µM | [17] 16.5 µM | [18] 4.65 µM
inactive: [2]

C[C@@H](N)c1ccc(C(=O)Nc2ccnc3[nH]ccc23)cc1
active: [1] 16.6 µM
inactive: [8] | [2] | [15]

CNC1CCC(N(Cc2cccc(-c3ccncc3)c2)C(=O)c2sc3ccccc3c2Cl)CC1 (stereo unspecified)
active: [12] 30.6 µM | [13] 23.5 µM | [14] 19.3 µM | [7] 18.7 µM | [8] 29.6 µM
inactive: [2]

CNC(=O)[C@H](CC1=CN=C2C=CCC=C12)NC(=O)[C@@H](CC(=O)NO)CC(C)C
active: [12] 0.344 µM | [14] 1.37 µM | [7] 1.18 µM | [8] 9.35 µM | [9] 14.7 µM | [17] 0.827 µM | [19] 1.47 µM
inactive: [13] | [2] | [15]

COc1ccc2c(c1)c(C1=C(c3c[nH]c4ccccc34)C(=O)NC1=O)cn2CCCN(C)C
inactive: [8] | [2] | [19]
active: [1] 16.6 µM | [4] 20.8 µM | [16] 8.27 µM | [10] 16.5 µM | [11] 23.3 µM | [17] 23.3 µM | [18] 23.3 µM

CO[C@H]1O[C@@H]2O[C@@]3(C)CC[C@@H]4[C@@H](C)CC[C@@H]([C@H]1C)[C@@]24OO3
active: [1] 20.9 µM
inactive: [8] | [2] | [3]

C[C@H](CCC(=O)O)[C@H]1CC[C@H]2[C@H]3[C@@H](CC[C@]12C)[C@@]1(C)CC[C@@H](O)C[C@H]1C[C@@H]3O
inactive: [12] | [13] | [14] | [2] | [15]

COc1ccc2cc1Oc1ccc(cc1)C[C@H]1c3cc(c(OC)cc3CCN1C)Oc1c(OC)c(OC)cc3c1[C@H](C2)N(C)CC3
active: [12] 7.69 µM | [14] 17.2 µM
inactive: [13] | [2]

CCC(=O)OCC(=O)[C@@]1(OC(=O)CC)[C@@H](C)C[C@@H]2[C@H]3CCC4=CC(=O)C=C[C@]4(C)[C@@]3(F)[C@@H](O)C[C@@]21C
inactive: [13] | [2] | [15] | [4] | [16] | [10] | [17] | [19]
active: [12] 6.11 µM | [14] 10.9 µM | [7] 6.62 µM | [3] 0.148 µM

COC(=O)Nc1ccc(-c2nc(N3CCOCC3)c3cnn(C4CCN(C(=O)OC)CC4)c3n2)cc1
active: [12] 0.611 µM | [13] 6.62 µM | [14] 0.432 µM | [7] 1.66 µM | [8] 0.469 µM | [2] 0.0209 µM | [3] 1.32 µM | [9] 2.93 µM | [16] 4.65 µM | [10] 8.27 µM | [17] 3.69 µM | [18] 3.69 µM | [19] 1.31 µM
inactive: [15]

COC1CCC(C(=O)c2ccc3nc4c(cc3c2)CCCO4)CC1 (stereo unspecified)
inactive: [13] | [2] | [4] | [16] | [10] | [5] | [17]
active: [12] 1.93 µM | [14] 12.2 µM | [7] 26.4 µM | [11] 23.3 µM

CCC(=O)N1CCN(c2ccc(-n3c(=O)ccc4cnc5ccc(-c6cnc7ccccc7c6)cc5c43)cc2C(F)(F)F)CC1
active: [14] 0.0432 µM | [3] 0.0743 µM | [16] 9.27 µM | [18] 8.27 µM
inactive: [1] | [15] | [4] | [9] | [10] | [11] | [5]

CCC[C@H](N[C@@H](C)C(=O)N1[C@@H]2CCCC[C@H]2C[C@H]1C(=O)O)C(=O)OCC
not listed: [6] | [7] | [9] | [12] | [13] | [14]
inactive: all other assays above

O=C1C(c2c(O)[nH]c3ccccc23)=Nc2ccccc21
inactive: [1] | [14] | [3]
